“And” between values parts separate entries of the source, which are not always exact repeats. Equal entries are not always repeated. Hit rate of the full screen: of about 5,500 compounds, about 2,000 (36%) were called active. About 18% were inconclusive and are not listed. No stated cut-off is given here; in the data, active means normalized growth mostly below about 0.91 (no sharp cut-off); inconclusive means no clear call, values can overlap the other calls; inactive means mostly above about 0.92. The list shows a part of the results.
Experiment: chemical genetic growth profiling, strain panel (AID 1159580);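 further: tested at 20 µM; growth read once vehicle control cultures reached saturation at 30 °C; 1 = growth at the plate median or of vehicle wells; lower values mean less growth of the strain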
Conditions: S. cerevisiae deletion strains, growth OD

Measured: normalized growth

COc1ccc(OC)c(C(O)CNC(=O)CN)c1 (stereo not given)
inactive: locus YAL021C, strain ccr4, active compounds read low 0.984 | locus YAL026C, strain drs2, active compounds read low 1 | locus YAL030W, strain snc1, active compounds read low 1.01 | locus YBL061C, strain skt5, active compounds read low 1.01 | locus YBR009C, strain hhf1, active compounds read low 1 | locus YBR021W, strain FUR4, active compounds read low 1.02 | locus YBR023C, strain chs3, active compounds read low 1 | locus YBR171W, strain sec66, active compounds read low 1.02 | locus YBR229C, strain ROT2, active compounds read low 0.961 | locus YBR231C, strain swc5, active compounds read low 1 | locus YBR279W, strain paf1, active compounds read low 1.01 | locus YCL011C, strain gbp2, active compounds read low 1.01 | locus YCL016C, strain dcc1, active compounds read low 1.01 | locus YCL029C, strain bik1, active compounds read low 0.987 | locus YCL061C, strain MRC1, active compounds read low 1.01 | locus YCL069W, strain vba3, active compounds read low 1.01 | locus YCR088W, strain abp1, active compounds read low 0.996 | locus YDL005C, strain med2, active compounds read low 1 | locus YDL035C, strain GPR1, active compounds read low 0.986 | locus YDL040C, strain nat1, active compounds read low 0.997 | locus YDL074C, strain BRE1, active compounds read low 0.962 | locus YDL101C, strain DUN1, active compounds read low 0.987 | locus YDL134C, strain PPH21, active compounds read low 1 | locus YDL185W, strain tfp1, active compounds read low 0.979 | locus YDL192W, strain arf1, active compounds read low 0.964 | locus YDR001C, strain nth1, active compounds read low 0.997 | locus YDR069C, strain doa4, active compounds read low 1 | locus YDR101C, strain arx1, active compounds read low 0.98 | locus YDR137W, strain rgp1, active compounds read low 1.01 | locus YDR150W, strain NUM1, active compounds read low 0.993 | locus YDR159W, strain sac3, active compounds read low 0.989 | locus YDR162C, strain NBP2, active compounds read low 0.983 | locus YDR195W, strain ref2 0.977 | locus YDR297W, strain sur2, active compounds read low 1 | locus YDR318W, strain mcm21, active compounds read low 0.982 | locus YDR334W, strain swr1, active compounds read low 1.01 | locus YDR335W, strain msn5, active compounds read low 1 | locus YDR388W, active compounds read low 0.983 | locus YDR392W, strain spt3, active compounds read low 1.02 | locus YDR502C, strain sam2, active compounds read low 0.981 | locus YEL003W, strain gim4, active compounds read low 0.998 | locus YEL037C, strain rad23, active compounds read low 1 | locus YEL061C, strain CIN8 (second series), active compounds read low 1.01 | locus YEL061C, strain CIN8, active compounds read low 0.979 | locus YER015W, strain faa2, active compounds read low 1.02 | locus YER016W, strain bim1, active compounds read low 1 | locus YER110C, active compounds read low 0.973 | locus YER111C, strain swi4, active compounds read low 1.01 | locus YER155C, strain BEM2 (second series), active compounds read low 1.01 | locus YER155C, strain BEM2, active compounds read low 1 | locus YER167W, strain BCK2, active compounds read low 1.01 | locus YFR010W, strain ubp6, active compounds read low 1.01 | locus YGL078C, strain dbp3, active compounds read low 0.974 | locus YGL086W, strain mad1, active compounds read low 0.979 | locus YGL167C, strain pmr1, active compounds read low 0.995 | locus YGL173C, strain kem1, active compounds read low 0.995 | locus YGL227W, strain vid30, active compounds read low 1 | locus YGL240W, strain doc1, active compounds read low 1.02 | locus YGL248W, strain PDE1, active compounds read low 0.967 | locus YGL253W, strain hxk2, active compounds read low 1.02 | locus YGR135W, strain pre9, active compounds read low 0.999 | locus YGR229C, strain SMI1, active compounds read low 0.99 | locus YGR252W, strain gcn5, active compounds read low 0.956 | locus YHR013C, strain ard1, active compounds read low 1.01 | locus YHR027C, strain rpn1, active compounds read low 0.999 | locus YHR030C, strain SLT2, active compounds read low 1 | locus YHR079C, strain IRE1 (second series), active compounds read low 0.991 | locus YHR079C, strain IRE1, active compounds read low 1.01 | locus YHR094C, strain hxt1, active compounds read low 0.978 | locus YHR129C, strain ARP1, active compounds read low 0.996 | locus YHR142W, strain chs7, active compounds read low 0.997 | locus YIL066C, strain RNR3, active compounds read low 0.969 | locus YIL073C, strain SPO22, active compounds read low 0.985 | locus YIL125W, strain kgd1, active compounds read low 0.975 | locus YIR030C, strain dcg1, active compounds read low 0.986 | locus YJL092W, strain hpr5, active compounds read low 1.01 | locus YJL095W, strain BCK1 (second series), active compounds read low 1 | locus YJL095W, strain BCK1, active compounds read low 0.975 and 1.03 | locus YJL115W, strain asf1, active compounds read low 1 | locus YJL129C, strain trk1, active compounds read low 0.999 | locus YJL134W, strain LCB3, active compounds read low 0.991 | locus YJL154C, strain vps35, active compounds read low 0.992 | locus YJL164C, strain tpk1, active compounds read low 1 | locus YJL166W, strain qcr8, active compounds read low 1 | locus YJL168C, strain set2, active compounds read low 0.976 | locus YJL187C, strain SWE1 (second series), active compounds read low 0.958 | locus YJL187C, strain SWE1, active compounds read low 1 | locus YJR043C, strain POL32, active compounds read low 0.944 | locus YJR066W, strain TOR1, active compounds read low 1 | locus YJR075W, strain HOC1, active compounds read low 0.993

From PubChem BioAssay AID1159580 (chemical genetic matrix, 2015)
